Measurements from the OligoGym collection.
Note: reference of the scale not given here.

What follows are sequences tested against IREB2 (assay: pooled miR-30 sensor sort-seq; sequence = guide strand). Settings: shRNA.
TATTGTAGTTCGATCAACTATA showed a sensor-assay potency score (higher = more potent) of -0.8.
Sequence TTCATCATCATTTACATCCATG has a sensor-assay potency score (higher = more potent) of -0.574.
For TTTAGATACATCGAAGAACTTC, the sensor-assay potency score (higher = more potent) was -0.321.
Work on TAAAATTCCACAGGTAACCAAA yielded a sensor-assay potency score (higher = more potent) of -1.05.
TTATGTGTGAATCTGTGCCGAC showed a sensor-assay potency score (higher = more potent) of -0.0474.

These sequences were tested against IRF2 in the same assay as above. Settings: shRNA.
In the case of TCTTGATTCTCAATGTTGCTGT, the sensor-assay potency score (higher = more potent) is reported as 0.147.
TTCTGCATAGGAAGACACGGGG showed a sensor-assay potency score (higher = more potent) of -0.312.
Work on TTTGCCTTCAATATTCCTCTTC yielded a sensor-assay potency score (higher = more potent) of 0.432.
For TTCAATATTCCTCTTCCGCCAG, the sensor-assay potency score (higher = more potent) was -0.844.
Work on AATCTCTTGATTCTCAATGTTG yielded a sensor-assay potency score (higher = more potent) of -1.2.
TTTCCTTTCTTAGAAGGCCGTT was tested, and the sensor-assay potency score (higher = more potent) was -0.36.
With TTTCTTTATGCTTTTATCCTTG the sensor-assay potency score (higher = more potent) was -0.739.
For TATCAGTCGTTTCGCTTTCTGC, the sensor-assay potency score (higher = more potent) was -0.797.
With TTGCTCTCCTCTTTGATGGTGA the sensor-assay potency score (higher = more potent) was -0.593.
TTTCTGCATAGGAAGACACGGG was tested, and the sensor-assay potency score (higher = more potent) was -0.335.
TACAACTTGGCAAATGTCTGGC was tested, and the sensor-assay potency score (higher = more potent) was 0.449.
